# Screens as filed in PubChem.
# Compounds with a hit are over-represented: about 10% of the library has one in this group of screens.
# aGal spleen mod – inhibits or activates alpha-galactosidase in human spleen homogenate; 0.008% of 240,000 active; human spleen homogenate, 4MU-alpha-Gal fluorescence, 40 min; P06280; Potency, µM (top dose mostly 80 µM), without a hit: top-dose activity change, negative = inhibition, usual class: inhibitors;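 also: potency is read from the fitted curve at half-maximal effect; 0% = enzyme with vehicle and -100% = no enzyme basal signal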
# Target sequence (P06280 32-429 limits assumed): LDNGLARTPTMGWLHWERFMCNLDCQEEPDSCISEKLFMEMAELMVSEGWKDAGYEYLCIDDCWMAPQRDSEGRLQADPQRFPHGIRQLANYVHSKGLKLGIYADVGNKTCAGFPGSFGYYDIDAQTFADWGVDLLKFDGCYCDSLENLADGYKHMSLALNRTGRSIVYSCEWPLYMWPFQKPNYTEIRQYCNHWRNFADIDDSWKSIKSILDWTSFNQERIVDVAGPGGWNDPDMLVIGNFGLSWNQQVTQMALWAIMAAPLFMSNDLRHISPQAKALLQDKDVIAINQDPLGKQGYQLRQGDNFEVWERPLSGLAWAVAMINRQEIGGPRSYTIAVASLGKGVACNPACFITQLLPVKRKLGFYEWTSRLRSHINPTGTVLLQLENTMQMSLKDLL
#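 qHTS titration in buffer at pH 5.0. Alpha-galactosidase activity in spleen homogenate was measured via 4-methylumbelliferone release from 1 mM fluorogenic substrate after 40 min at 37C and a pH 10 stop. AC50 came from Hill fits of control-normalized data.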
# HPGD inh – blocks human HPGD enzyme activity; purified HPGD, NADH fluorescence kinetic, PGE2 substrate; Potency, µM, inactives show at the highest dose activity change, negative = inhibition, usual class: inhibitors; AID 894; P15428; 4.3% of 150,000 active; active = well fitted inhibition curve with a large enough effect, not every such curve was filed as active; inconclusive = small, poorly fitted or top-dose-only effect, or another doubt; inactive = no such curve, though single readings can be large or run the other way; also: potency is read from the fitted curve at half-maximal effect
# Target sequence (P15428 whole entry, looked up): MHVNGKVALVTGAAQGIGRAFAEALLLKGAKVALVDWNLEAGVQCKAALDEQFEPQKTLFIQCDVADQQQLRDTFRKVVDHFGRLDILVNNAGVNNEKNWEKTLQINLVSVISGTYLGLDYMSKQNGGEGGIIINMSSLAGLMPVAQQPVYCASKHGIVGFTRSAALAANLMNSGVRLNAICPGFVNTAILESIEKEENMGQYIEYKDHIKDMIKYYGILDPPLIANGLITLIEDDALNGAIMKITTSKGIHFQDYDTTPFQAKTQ
#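 20 nM HPGD preincubated 15 min at room temperature with compound in 50 mM Tris-HCl pH 8, 0.01% Tween 20. Started with 1 mM NAD+ and 30 uM prostaglandin E2; NADH fluorescence (360/450 nm) read 5 times over 30-s intervals, last minus first.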
# PNC assembly inh – inhibitors of perinucleolar compartment assembly | AID 2417 | activity change (PNC), negative = inhibition, % at 10 µM | PC3M PTB-GFP, PNC prevalence imaging, 16 h; active compounds read low | 3.1% of 140,000 active;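 active = readout at or below -70, meaning at least 70% loss of cells showing the perinucleolar compartment, a nuclear body marking cancer cells; inconclusive = readout between -30 and a set limit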;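 also: plate controls were DMSO wells for no effect and camptothecin positive control wells for full effect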
#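 Compounds are pinned in duplicate onto adhered PC3M cells stably expressing GFP-tagged PTB and incubated 16 h at 37 C. Cells are then fixed, nuclei stained with Hoechst, and PNC-positive cells counted.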
# 12-hLO inh – 12-hLO (ALOX12) enzyme inhibition; purified 12-hLO, xylenol orange hydroperoxide absorbance; 0.12% of 150,000 active; Potency, µM (doses to about 57.1 µM), without a hit: at the highest dose activity change, negative = inhibition, usual class: inhibitors; AID 1452; P18054; also: potency is read from the fitted curve at half-maximal effect; nearly all actives have a fitted effect of over 55% in size
#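 Hydroperoxide output read as Fe(III)-xylenol orange absorbance, 573-to-405 nm ratio, after 30 min reaction with 40 uM arachidonic acid. Enzyme: 150 nM purified human 12hLO, 15 min compound preincubation; 25 mM Hepes pH 7.0, room temperature.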
# ALDH1A1 inh – blocks purified human ALDH1A1 activity; P00352; Purified ALDH1A1, NADH fluorescence, propionaldehyde substrate; AID 1030; 7.3% of 220,000 active; Potency, µM (highest dose often 75.3 µM), for the others: at the highest dose activity, negative = inhibition, usual class: inhibitors; active = well fitted inhibition curve with a large enough effect, not every such curve was filed as active; inconclusive = small, poorly fitted or top-dose-only effect, or another doubt; inactive = no such curve, though single readings can be large or run the other way;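 also: potency is read from the fitted curve at half-maximal effect; plate controls were no enzyme wells and a reference inhibitor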
# GLA inh pH 4.5 – blocks human alpha-galactosidase A at pH 4.5 | P06280 | purified enzyme, 4-MU-alpha-Gal fluorescence, pH 4.5 | activity change, negative = inhibition, % at 105 µM | 230,000 tested, under 10 active | AID 1467;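 also: 0% = full activity with enzyme and -100% = basal without enzyme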
# Active calls of the source: *; ? = inconclusive; . = no result shown; ! = not active in a repeat; [ ] = remark or other dose. Unless noted, calls follow the shape of the dose curve; as a rule, active = well fitted curve in the direction sought with a large enough effect; inconclusive = small, poorly fitted or top-dose-only effect, or another doubt; inactive = no such curve, though single readings can be large; an effect the other way counts as inactive or inconclusive. Unless noted, % is scaled to controls: 0 for no effect and ±100 for the full control effect.
SMILES,aGal spleen mod,HPGD inh,PNC assembly inh,12-hLO inh,ALDH1A1 inh,GLA inh pH 4.5
CC(C)[C@@H](C)/C=C\[C@@H](C)[C@@H]1CC[C@H]2C3=CC=C4C[C@@H](O)CC[C@]4(C)[C@H]3CC[C@]21C,.,-4%,.,3%[11.4 µM],-8%[13.5 µM],.
Cc1ccc2c(c1)N(CCC(=O)N1CCC3(CC1)OCCO3)C(=O)CO2,4%,-13%,4,-4%,10µM*,10
CCCCC/C=C\C/C=C\C/C=C\C/C=C\CCCC(=O)NCCCC(=O)O,16%,-14%,.,-9%[0.00818 µM],-1%,?
ClC(Cl)C(Cl)Cl,2%,-12%,.,0%,12%,.
Nc1ccc(S(=O)(=O)c2ccc(NCN3C(=O)NC(=O)C(=O)C3=O)cc2)cc1,.,-18%,.,1%[11.4 µM],9%[13.5 µM],.
COc1ccccc1CCNC1CCCC(C)C1 (configuration not stated),-1%,-6%,16,0%,18%,0
CC1COC2=C1C(=O)C(=O)c1c2ccc2c1CCCC2(C)C (configuration not stated),-12%,20µM*,.,-6%[0.00818 µM],22µM*,-3
N[C@H](Cc1ccc2oc3cc(=O)c4ccccc4c-3nc2c1)C(=O)O,.,-10%,.,-3%[11.4 µM],?,.
O=c1[nH]c(=O)n(Cc2ccccc2)c(O)c1C=NCCN1CCOCC1,-2%,32µM*,?,6%,?,-10
Cc1cc(C=C2C(=O)NC(=O)NC2=O)c(C)n1-c1cccnc1,-17%,.,.,.,.,0
CCCCC(CC)COC(=O)c1ccc(C(=O)OCC(CC)CCCC)c(C(=O)OCC(CC)CCCC)c1 (configuration not stated),9%,-6%,.,-2%,?,.
O=C1NC(=O)c2c1c1c3ccccc3n3c1c1c2c2ccccc2n1C1CCC3O1,-16%,.,.,.,.,.
C[C@H]1COC2=C1C(=O)C(=O)c1c2ccc2c1CCCC2(C)C,3%,.,.,.,13µM*,-2
Cc1ncc(CN2CC=C(c3ccccc3)CC2)c(N)n1,-7%,-11%,.,7%,?,-3
CCOC(=O)c1c(-n2c(C)cc(/C=C3\C(=O)NC(=O)N(C)C3=O)c2C)sc2c1CCCC2,6%,?,79,-6%,0%,-3
Cc1cc(NC(=O)COC(=O)c2c(C)nn(Cc3ccccc3)c2C)no1,5%,-1%,?,-2%,5%,1
CC(C)Br,9%,-3%,.,-3%,10%,.
Cc1ccc(O)cc1,-2%,-10%,.,-2%,7%,8
COc1cc(=O)[nH]c(SCc2c(F)c(F)c(F)c(F)c2F)n1,-4%,16µM*,49,-5%,-2%,-3
Cn1c(=O)n(CC(=O)N2CCC3(CC2)OCCO3)c(=O)c2ccccc21,5%,-19%,60,1%,-5%,3
CCCCOCCOP(=O)(OCCOCCCC)OCCOCCCC,4%,-4%,.,1%,4%,.
Clc1ccccc1C(c1ccccc1)(c1ccccc1)n1cccn1,16%,.,.,.,.,.
CCCCC/C=C\C/C=C\C/C=C\C/C=C\CCCC(=O)NCCc1ccc(O)c(O)c1,-18%,?,.,?,16µM*!,-7
COc1ccc(CCNCc2ccc(C)s2)cc1OC,-3%,.,.,.,2%,1
CC(=O)c1cccc(OCC(O)CN2CC=C(c3ccccc3)CC2)c1 (configuration not stated),3%,-8%,-8,2%,22µM*,0
SMILES,aGal spleen mod,HPGD inh,PNC assembly inh,12-hLO inh,ALDH1A1 inh,GLA inh pH 4.5
CCN(CC)CCN=Cc1c(O)n(Cc2ccccc2)c(=O)[nH]c1=O,-11%,35µM*,41,17%,8%,-5
Cc1ccc2c(c1)C1(CCN(CCc3nc(-c4ccccc4)oc3C)CC1)OC(=O)N2,-9%,.,.,.,.,.
CCSc1nnc([C@@H](N)Cc2ccccc2)o1,-3%,-9%,?,2%,15µM*,2
O=C1C(=O)c2ccccc2-c2ccccc21,-3%,-11%,?,-9%,2%,.
O=C(Cn1c2c(c(-c3ccccc3Cl)cc1=O)CCC2)N1CCC2(CC1)OCCO2,-2%,?,-95*,-14%,?,6
O=c1[nH]c(=O)n(Cc2ccc(F)cc2)c(O)c1C=NCc1cccnc1,0%,16µM*,?,-6%,-7%,-2
CC(=O)c1ccc2c(c1)C1C(Cl)C(Sc3ccccc3[N+](=O)[O-])CC1C(c1ccccc1)N2 (configuration not stated),-14%,-25%,-97*,-10%,7.9µM*,-2
COc1ccc(Cc2nccc3cc(OC)c(OC)cc23)cc1OC,?,14µM*!,16,?,-2%,-2
CCCCCCn1c(O)c(C=NCCN2CCOCC2)c(=O)[nH]c1=O,-1%,-6%,-114*,1%,3%,4
CCCCC/C=C\C/C=C\CCCCCCCCCC(=O)NCCO,5%,-7%,.,5%,-3%,-3
COc1ccc(CCn2c(O)c(C=NCc3cccnc3)c(=O)[nH]c2=O)cc1OC,-6%,-7%,2,-6%,-7%,1
COC(=O)[C@H]1[C@H](c2ccccc2)C(=O)[C@@]2(O)c3ccccc3O[C@@]12c1ccccc1,-5%[17.5 µM],.,.,.,1%[13.5 µM],.
NC(N)=NCCC[C@@H](N)C(=O)O,-9%,3%,.,-2%,4%,-5
CCn1c(O)c(C(c2ccccn2)c2c(O)n(CC)c(=S)[nH]c2=O)c(=O)[nH]c1=S,-7%,-8%,60,-9%,25µM*,-7
O=C(CCl)c1ccccc1,-1%,-7%,.,-3%,0.079µM*,.
CN1CCN(c2ccc(S(=O)(=O)C(F)(F)F)cc2[N+](=O)[O-])CC1,-7%,-10%,-98*,-7%,13%,0
CCCCOc1ccc(CC2C(=O)N(C)C(=O)N(C)C2=O)cc1,-10%,-19%,?,-4%,13%,-16
CCCCC/C=C\C/C=C\C/C=C\C/C=C\CCCC(=O)NCc1ccoc1,-9%,-26%,.,-9%[0.00818 µM],18µM*,-5
Cc1ccccc1N1C(=O)NC(=O)/C(=C\c2cnn(-c3ccccc3)c2)C1=O,-4%,10µM*,-13,-9%,18µM*,-6
O=C1c2ccccc2C(=O)N1SC1CCCCC1,3%,2.2µM*,51,?,1.4µM*,-15
OC1(c2ccc(F)cc2)CC2CCC(C1)N2Cc1nnnn1C1CCCC1 (configuration not stated),-2%,-2%,-7,-5%,2µM*,8
CCCC1=C(C(=O)OCC)C2(C(=O)Nc3ccccc32)C(C#N)=C(N)O1 (configuration not stated),2%,-4%,0,-12%,11µM*,0
C=CCN1C(=O)/C(=C/c2ccc3c(c2)CCCN3CCC)C(=O)NC1=S,-1%,14µM*,12,-18%,1.3µM*,-1
